Experimental data published in PubChem BioAssay (NCATS).
Inconclusive results are not listed. Calls of active or inactive are those of the source. Calls follow the shape of the dose curve; as a rule, active = well fitted curve in the direction sought with a large enough effect; inconclusive = small, poorly fitted or top-dose-only effect, or another doubt; inactive = no such curve, though single readings can be large; an effect the other way counts as inactive or inconclusive.

Biological target: Galactokinase (Homo sapiens) (UniProt P51570)
Sequence (P51570 whole entry, looked up): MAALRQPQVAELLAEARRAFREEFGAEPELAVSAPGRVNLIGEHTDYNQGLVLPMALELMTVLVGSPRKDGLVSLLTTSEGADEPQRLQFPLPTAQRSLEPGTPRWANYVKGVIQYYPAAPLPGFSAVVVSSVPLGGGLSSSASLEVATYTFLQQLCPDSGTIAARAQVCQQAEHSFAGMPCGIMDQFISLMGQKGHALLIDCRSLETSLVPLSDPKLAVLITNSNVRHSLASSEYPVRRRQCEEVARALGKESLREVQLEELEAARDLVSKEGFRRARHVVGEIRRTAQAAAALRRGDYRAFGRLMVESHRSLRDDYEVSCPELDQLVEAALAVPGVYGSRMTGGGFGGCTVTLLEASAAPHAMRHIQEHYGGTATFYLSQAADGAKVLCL
Assay: qHTS Validation Assay for Inhibitors of Human Galactokinase (GALK) (AID 493189)
Settings: purified human GALK enzyme activity, qHTS 7-point titration; series mostly up to 57.5 µM; activity change, negative = inhibition: at the top concentration
Summary of the method: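 Inhibition was measured as remaining ATP, detected by luciferase luminescence after a 1 h room-temperature reaction. Final conditions: 5 nM GALK, 100 uM galactose, 35 uM ATP, pH 8.0 HEPES buffer.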
Also: 0% is about no effect.

Compound | activity change, negative = inhibition
CCN1CCCC1CNC(=O)c1cc(S(N)(=O)=O)ccc1OC (stereo not given) | -14.8% (inactive)
COc1cc2ncnc(Nc3cccc(Cl)c3)c2cc1OC | -0.624% (inactive)
CC(C)NCC(O)c1ccc(NS(C)(=O)=O)cc1 (stereo not given) | 2.86% (inactive)
Nc1nc(N)c2nc(CNc3ccc(C(=O)NC(CCC(=O)O)C(=O)O)cc3)cnc2n1 (stereo not given) | -2.83% (inactive)
CC1=C(C(=O)O)N2C(=O)[C@@H](NC(=O)C(N)c3ccccc3)[C@H]2SC1 (stereo not given in full) | 2.32% (inactive)
OCc1ccc(-c2nn(Cc3ccccc3)c3ccccc23)o1 | -2.08% (inactive)
CCCCS(=N)(=O)CCC(N)C(=O)O (stereo not given) | 1.73% (inactive)
CC(=O)[C@H]1CC[C@H]2[C@@H]3CCC4=CC(=O)CC[C@]4(C)[C@H]3CC[C@]12C | -4.18% (inactive)
NC(=O)c1cccc(N)c1 | -2.57% (inactive)
O=C(O)C1CCCN(CCC=C(c2ccccc2)c2ccccc2)C1 (stereo not given) | -5.27% (inactive)
Cc1ccc(S(=O)(=O)N[C@@H](Cc2ccccc2)C(=O)CCl)cc1 | -3.43% (inactive)
CC(C)(C)NC(=O)[C@H]1CC[C@H]2[C@@H]3CC[C@H]4NC(=O)C=C[C@]4(C)[C@H]3CC[C@]12C | 1.5% (inactive)

Tested on: not listed separately
Assay: Validation screen for small molecules that induce DNA re-replication in SW480 colon adenocarcinoma cells (AID 504364)
Settings: DNA re-replication phenotype (high-content imaging); series mostly up to 46.1 µM; activity (re-replication induction): at the top concentration
Summary of the method: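 Read-out: total Hoechst intensity of nuclei by fluorescence scanning imager; hits raise the fraction of nuclei with elevated DNA content. Cells received compound for 48 hr at 37 C before a 40 min stain.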

Compound | activity (re-replication induction)
CCN1CCCC1CNC(=O)c1cc(S(N)(=O)=O)ccc1OC (stereo not given) | -1.51% (inactive)
COc1cc2ncnc(Nc3cccc(Cl)c3)c2cc1OC | -14.7% (inactive)
CC(C)NCC(O)c1ccc(NS(C)(=O)=O)cc1 (stereo not given) | -6.99% (inactive)
Nc1nc(N)c2nc(CNc3ccc(C(=O)NC(CCC(=O)O)C(=O)O)cc3)cnc2n1 (stereo not given) | -22.9% (inactive)
CC1=C(C(=O)O)N2C(=O)[C@@H](NC(=O)C(N)c3ccccc3)[C@H]2SC1 (stereo not given in full) | 14.4% (inactive)
OCc1ccc(-c2nn(Cc3ccccc3)c3ccccc23)o1 | 8.9% (inactive)
CCCCS(=N)(=O)CCC(N)C(=O)O (stereo not given) | -6.86% (inactive)
CC(=O)[C@H]1CC[C@H]2[C@@H]3CCC4=CC(=O)CC[C@]4(C)[C@H]3CC[C@]12C | -2.52% (inactive)
NC(=O)c1cccc(N)c1 | 0.885% (inactive)
CCN(CC)CC#CCOC(=O)C(O)(c1ccccc1)C1CCCCC1 (stereo not given) | 8.76% (inactive)
O=C(O)C1CCCN(CCC=C(c2ccccc2)c2ccccc2)C1 (stereo not given) | 7.04% (inactive)
Cc1ccc(S(=O)(=O)N[C@@H](Cc2ccccc2)C(=O)CCl)cc1 | 16.3% (inactive)
CC(C)(C)NC(=O)[C@H]1CC[C@H]2[C@@H]3CC[C@H]4NC(=O)C=C[C@]4(C)[C@H]3CC[C@]12C | -7.85% (inactive)
